Of roughly 8,800 targets only a part is listed; those with a hit were picked by preference. About 0.5% of all pairs of compound and target were hits. Values without a mark were called inactive.
Key:
Test in all cases: log2 fold change, soluble protein after heating vs DMSO (PISA); higher = thermal stabilisation; K562 lysate, 10 uM; active = over 0.2 and 3.5 SD of the protein, either way, in both replicates (recomputed)
ibrutinib = compound: C=CC(=O)N1CCC[C@@H](n2nc(-c3ccc(Oc4ccccc4)cc3)c3c(N)ncnc32)C1 [ibrutinib]
Method in brief: (§1)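 Thermal stability, expressed as log-two fold change relative to solvent controls, is given from duplicates. Crude K562 extract in PBS pH 7.4 with 1 mM MgCl2, at 1 mg/mL protein, was treated with 10 μM compound for 30 min and heated in aliquots for 3 min across 48°C-58°C. After pooling, adjustment to 0.5% NP-40 at 4°C and centrifugation at 21,000xg for 90 min, supernatant protein was measured by TMTpro 16plex LC-MS/MS with channel sums equalised.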

[1] = compound: CC(=O)c1cnc2ccc(-c3cc(Cl)c(O)c(Cl)c3)nc2c1N[C@H]1CC[C@H](CN(C)C)CC1
Method in brief: as §1

ralimetinib = compound: CC(C)(C)Cn1c(N)nc2ccc(-c3[nH]c(C(C)(C)C)nc3-c3ccc(F)cc3)nc21 [ralimetinib]
Method in brief: as §1

[2] = compound: CC(C)(O)CC(=O)NCCn1ccc2ncnc(Nc3ccc(Oc4cccc(C(F)(F)F)c4)c(Cl)c3)c21
Method in brief: as §1

[3] = compound: CC(C)C1=C2N=C(C=C(N2N=C1)NCC3=CC=CC=C3)NCCCCCCN
Method in brief: as §1

[4] = compound: CC1=C(C(CC(=O)N1)C2=CC=C(C=C2)C(F)(F)F)C(=O)NC3=C(C=C4C(=C3)C=NN4)F
Method in brief: as §1

[5] = compound: CC1=C(C2=C(C=C1)C(=O)C3=CC=CC=C3N2CCCN)C
Method in brief: as §1

[6] = compound: CC1=C(C=C(C=C1)NC(=O)C2=CC(=CC=C2)C(C)(C)C#N)NC3=CC4=C(C=C3)N=CN(C4=O)C
Method in brief: as §1

[7] = compound: CC1=C(C=C(C=C1)NC(=O)C2=CC(=CC=C2)N(C)C)NC(=O)C3=CC=C(C=C3)O
Method in brief: as §1

[8] = compound: CC1=CC=C(C=C1)SC2=C3C=C(SC3=CN=C2)C(=O)N
Method in brief: as §1

vemurafenib = compound: CCCS(=O)(=O)Nc1ccc(F)c(C(=O)c2c[nH]c3ncc(-c4ccc(Cl)cc4)cc23)c1F [vemurafenib]
Method in brief: as §1

[9] = compound: CCCS(=O)(=O)Nc1ccc(F)c(C(=O)c2c[nH]c3ncc(Cl)cc23)c1F
Method in brief: as §1

barasertib = compound: CCN(CCCOc1ccc2c(Nc3cc(CC(=O)Nc4cccc(F)c4)[nH]n3)ncnc2c1)CCOP(=O)(O)O [barasertib]
Method in brief: as §1

[10] = compound: CC[C@@H]1C(=O)N(C)c2cnc(Nc3ccc(C(=O)NC4CCN(C)CC4)cc3OC)nc2N1C1CCCC1
Method in brief: as §1

volasertib = compound: CC[C@@H]1C(=O)N(C)c2cnc(Nc3ccc(C(=O)N[C@H]4CC[C@H](N5CCN(CC6CC6)CC5)CC4)cc3OC)nc2N1C(C)C [volasertib]
Method in brief: as §1

[11] = compound: CCn1c(C(=O)N(C2CC2)C2CC2)cc2c3c(ncn3C)c(Nc3cc(C)n(C)n3)nc21
Method in brief: as §1

[12] = compound: CCn1cc(-c2ccnc3[nH]c(-c4cccc(CN(C)C)c4)cc23)c(-c2ccc(NC(=O)N(C)C)cc2)n1
Method in brief: as §1

[13] = compound: CN1CCC(CNc2ccc3ncc(-c4cccc(OC(F)(F)F)c4)n3n2)CC1
Method in brief: as §1

saracatinib = compound: CN1CCN(CCOc2cc(OC3CCOCC3)c3c(Nc4c(Cl)ccc5c4OCO5)ncnc3c2)CC1 [saracatinib]
Method in brief: as §1

sotrastaurin = compound: CN1CCN(c2nc(C3=C(c4c[nH]c5ccccc45)C(=O)NC3=O)c3ccccc3n2)CC1 [sotrastaurin]
Method in brief: as §1

Sequence of UniProt Q6KC79 (Q6KC79 whole entry, looked up): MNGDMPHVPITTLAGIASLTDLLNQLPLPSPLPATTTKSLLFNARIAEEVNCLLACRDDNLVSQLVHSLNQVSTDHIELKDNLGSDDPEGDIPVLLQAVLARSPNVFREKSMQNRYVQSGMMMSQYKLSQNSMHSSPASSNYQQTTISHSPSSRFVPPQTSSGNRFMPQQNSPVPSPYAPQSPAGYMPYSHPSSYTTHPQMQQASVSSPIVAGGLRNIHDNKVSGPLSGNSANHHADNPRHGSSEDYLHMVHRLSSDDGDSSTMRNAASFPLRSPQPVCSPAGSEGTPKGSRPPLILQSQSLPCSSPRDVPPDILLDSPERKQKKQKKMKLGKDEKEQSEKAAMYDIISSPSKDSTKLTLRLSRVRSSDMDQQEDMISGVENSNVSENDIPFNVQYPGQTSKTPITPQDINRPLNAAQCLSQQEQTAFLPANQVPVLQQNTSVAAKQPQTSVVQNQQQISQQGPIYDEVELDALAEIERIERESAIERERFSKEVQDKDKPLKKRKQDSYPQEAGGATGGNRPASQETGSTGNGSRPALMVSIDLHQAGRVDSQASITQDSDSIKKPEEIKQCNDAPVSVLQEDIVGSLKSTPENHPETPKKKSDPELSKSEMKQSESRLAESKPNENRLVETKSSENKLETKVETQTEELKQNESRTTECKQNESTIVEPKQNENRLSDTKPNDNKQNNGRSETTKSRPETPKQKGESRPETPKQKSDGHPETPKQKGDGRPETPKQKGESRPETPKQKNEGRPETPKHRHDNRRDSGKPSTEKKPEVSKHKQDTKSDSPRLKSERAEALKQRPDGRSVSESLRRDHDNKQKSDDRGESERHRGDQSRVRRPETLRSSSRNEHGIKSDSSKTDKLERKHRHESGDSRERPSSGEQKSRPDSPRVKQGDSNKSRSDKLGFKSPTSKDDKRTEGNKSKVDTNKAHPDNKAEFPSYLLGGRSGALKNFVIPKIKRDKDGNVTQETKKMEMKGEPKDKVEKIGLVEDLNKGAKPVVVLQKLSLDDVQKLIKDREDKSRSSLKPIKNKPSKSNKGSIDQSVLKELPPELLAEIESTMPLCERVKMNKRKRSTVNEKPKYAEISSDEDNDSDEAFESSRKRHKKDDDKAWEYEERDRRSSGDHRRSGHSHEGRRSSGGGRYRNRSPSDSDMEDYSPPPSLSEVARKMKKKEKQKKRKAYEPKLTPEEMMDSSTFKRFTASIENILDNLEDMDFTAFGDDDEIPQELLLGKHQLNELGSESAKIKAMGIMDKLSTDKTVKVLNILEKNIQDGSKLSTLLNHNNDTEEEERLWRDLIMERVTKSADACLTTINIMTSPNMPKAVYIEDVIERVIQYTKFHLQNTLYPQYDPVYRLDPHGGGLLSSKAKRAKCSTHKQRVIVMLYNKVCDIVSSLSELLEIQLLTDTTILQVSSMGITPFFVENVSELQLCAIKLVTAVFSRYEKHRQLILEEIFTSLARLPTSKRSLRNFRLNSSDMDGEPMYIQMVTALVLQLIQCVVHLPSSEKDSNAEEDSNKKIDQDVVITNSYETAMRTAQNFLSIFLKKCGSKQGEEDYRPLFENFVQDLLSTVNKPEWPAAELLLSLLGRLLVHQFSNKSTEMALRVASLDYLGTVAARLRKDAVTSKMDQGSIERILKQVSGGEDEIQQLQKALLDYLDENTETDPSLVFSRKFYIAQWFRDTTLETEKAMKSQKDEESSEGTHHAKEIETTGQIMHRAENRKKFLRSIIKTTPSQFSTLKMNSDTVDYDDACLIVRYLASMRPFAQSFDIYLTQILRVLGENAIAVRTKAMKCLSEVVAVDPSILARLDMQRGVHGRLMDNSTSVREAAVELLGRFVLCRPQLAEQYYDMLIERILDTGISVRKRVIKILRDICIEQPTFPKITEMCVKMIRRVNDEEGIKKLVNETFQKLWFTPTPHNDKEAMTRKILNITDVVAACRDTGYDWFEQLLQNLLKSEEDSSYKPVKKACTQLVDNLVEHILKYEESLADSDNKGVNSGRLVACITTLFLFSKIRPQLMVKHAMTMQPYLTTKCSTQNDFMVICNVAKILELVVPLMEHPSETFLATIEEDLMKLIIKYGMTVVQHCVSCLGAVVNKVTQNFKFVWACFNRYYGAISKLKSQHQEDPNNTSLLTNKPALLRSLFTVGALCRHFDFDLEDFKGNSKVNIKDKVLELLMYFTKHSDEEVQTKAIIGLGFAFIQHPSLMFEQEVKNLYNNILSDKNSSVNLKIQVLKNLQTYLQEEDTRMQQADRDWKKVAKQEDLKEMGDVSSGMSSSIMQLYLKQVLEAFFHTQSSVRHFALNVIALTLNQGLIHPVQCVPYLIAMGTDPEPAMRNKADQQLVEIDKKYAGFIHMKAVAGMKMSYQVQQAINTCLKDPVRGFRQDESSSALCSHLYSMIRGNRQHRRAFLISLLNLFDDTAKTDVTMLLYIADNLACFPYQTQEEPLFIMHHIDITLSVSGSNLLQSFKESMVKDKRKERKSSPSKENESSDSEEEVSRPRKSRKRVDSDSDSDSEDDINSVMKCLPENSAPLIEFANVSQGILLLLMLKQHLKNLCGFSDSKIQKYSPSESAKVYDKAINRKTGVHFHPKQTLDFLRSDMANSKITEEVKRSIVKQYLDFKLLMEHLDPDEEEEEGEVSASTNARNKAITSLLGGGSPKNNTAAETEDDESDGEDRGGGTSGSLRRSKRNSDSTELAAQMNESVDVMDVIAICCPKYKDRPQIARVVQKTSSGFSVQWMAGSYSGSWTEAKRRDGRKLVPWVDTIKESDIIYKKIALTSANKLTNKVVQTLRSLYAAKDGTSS
Sequence of UniProt O43913 (O43913 whole entry, looked up): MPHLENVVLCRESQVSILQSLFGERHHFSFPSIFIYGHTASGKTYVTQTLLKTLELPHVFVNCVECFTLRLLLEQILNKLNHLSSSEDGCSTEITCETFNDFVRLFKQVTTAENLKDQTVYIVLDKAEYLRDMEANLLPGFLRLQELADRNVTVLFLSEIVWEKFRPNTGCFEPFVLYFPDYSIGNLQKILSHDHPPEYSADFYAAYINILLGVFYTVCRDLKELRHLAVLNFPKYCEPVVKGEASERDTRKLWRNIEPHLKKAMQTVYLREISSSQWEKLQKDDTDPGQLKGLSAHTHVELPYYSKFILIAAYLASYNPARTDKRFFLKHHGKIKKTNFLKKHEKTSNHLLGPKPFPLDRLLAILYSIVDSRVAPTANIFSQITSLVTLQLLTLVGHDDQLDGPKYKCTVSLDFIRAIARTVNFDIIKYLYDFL
Sequence of UniProt O75607 (O75607 whole entry, looked up): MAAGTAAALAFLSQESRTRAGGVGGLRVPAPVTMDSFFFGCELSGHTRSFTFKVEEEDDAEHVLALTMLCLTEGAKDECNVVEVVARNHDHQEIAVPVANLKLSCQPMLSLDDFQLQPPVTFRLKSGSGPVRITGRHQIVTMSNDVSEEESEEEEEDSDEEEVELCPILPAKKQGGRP
Sequence of UniProt Q6GQQ9 (Q6GQQ9 whole entry, looked up): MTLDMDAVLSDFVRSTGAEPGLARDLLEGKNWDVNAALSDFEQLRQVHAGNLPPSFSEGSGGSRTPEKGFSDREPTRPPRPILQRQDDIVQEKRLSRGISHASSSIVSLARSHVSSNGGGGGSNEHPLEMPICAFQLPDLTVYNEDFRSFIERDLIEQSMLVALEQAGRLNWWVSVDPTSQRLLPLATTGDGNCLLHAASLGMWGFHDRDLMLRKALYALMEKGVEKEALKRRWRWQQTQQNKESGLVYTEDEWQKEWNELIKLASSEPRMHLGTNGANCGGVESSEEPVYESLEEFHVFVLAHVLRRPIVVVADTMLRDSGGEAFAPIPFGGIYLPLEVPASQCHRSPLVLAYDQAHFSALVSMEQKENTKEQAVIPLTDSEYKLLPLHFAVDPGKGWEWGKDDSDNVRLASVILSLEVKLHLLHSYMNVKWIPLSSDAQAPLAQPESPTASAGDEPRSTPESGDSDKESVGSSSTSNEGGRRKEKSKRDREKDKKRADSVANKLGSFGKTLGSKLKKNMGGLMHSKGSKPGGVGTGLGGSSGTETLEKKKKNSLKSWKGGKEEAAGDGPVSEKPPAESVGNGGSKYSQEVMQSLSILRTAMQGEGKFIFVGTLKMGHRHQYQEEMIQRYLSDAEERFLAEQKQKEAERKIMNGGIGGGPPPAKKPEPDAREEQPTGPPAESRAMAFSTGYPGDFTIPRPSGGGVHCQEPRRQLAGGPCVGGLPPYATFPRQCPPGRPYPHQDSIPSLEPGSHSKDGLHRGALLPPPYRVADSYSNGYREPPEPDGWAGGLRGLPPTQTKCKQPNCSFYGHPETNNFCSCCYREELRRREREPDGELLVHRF
Sequence of UniProt Q9Y6C9 (Q9Y6C9 whole entry, looked up): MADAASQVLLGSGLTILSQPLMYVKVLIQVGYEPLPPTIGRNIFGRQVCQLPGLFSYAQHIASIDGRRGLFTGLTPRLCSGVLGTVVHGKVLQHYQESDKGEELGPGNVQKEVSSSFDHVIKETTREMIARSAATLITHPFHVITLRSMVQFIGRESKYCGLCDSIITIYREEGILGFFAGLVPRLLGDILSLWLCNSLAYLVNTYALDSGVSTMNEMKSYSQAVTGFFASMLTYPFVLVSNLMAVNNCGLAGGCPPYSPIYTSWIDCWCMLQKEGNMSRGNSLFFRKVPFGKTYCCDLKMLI

With NUP188 (UniProt Q5SRE5) the log2 fold change (ibrutinib) was -0.026, the log2 fold change [1] was 0.019 and the log2 fold change (ralimetinib) was 0.041. For the same target, the log2 fold change [2] was -0.021, the log2 fold change [3] was -0.028 and the log2 fold change [4] was -0.005. It also gave a log2 fold change [5] of 0.035, a log2 fold change [6] of -0.04 and a log2 fold change [7] of 0.042. The log2 fold change [8] was -0.018, the log2 fold change (vemurafenib) was -0.006 and the log2 fold change [9] was -0.006. The log2 fold change (barasertib) was 0.074, the log2 fold change [10] was -0.067 and the log2 fold change (volasertib) was -0.077. It also gave a log2 fold change [11] of 0.05, a log2 fold change [12] of -0.031 and a log2 fold change [13] of -0.045. It also gave a log2 fold change (saracatinib) of 0.029 and a log2 fold change (sotrastaurin) of 0.021.
MTCH2 (UniProt Q9Y6C9) gave a log2 fold change (ibrutinib) of 0.008, a log2 fold change [1] of -0.022 and a log2 fold change (ralimetinib) of 0.022. It also gave a log2 fold change [2] of 0.023, a log2 fold change [3] of 0.044 and a log2 fold change [4] of -0.019. For the same target, the log2 fold change [5] was -0.011, the log2 fold change [6] was 0.043 and the log2 fold change [7] was -0.036. For the same target, the log2 fold change [8] was 0.031, the log2 fold change (vemurafenib) was 0.013 and the log2 fold change [9] was 0.008. For the same target, the log2 fold change (barasertib) was -0.02, the log2 fold change [10] was 0.021 and the log2 fold change (volasertib) was 0.05. For the same target, the log2 fold change [11] was -0.012, the log2 fold change [12] was -0.155 and the log2 fold change [13] was 0.014. The log2 fold change (saracatinib) was -0.011 and the log2 fold change (sotrastaurin) was 0.022.
NEBL (UniProt O76041) was tested, and the log2 fold change (ibrutinib) was 0.087, the log2 fold change [1] was 0.052 and the log2 fold change (ralimetinib) was 0.009. For the same target, the log2 fold change [2] was -0.003, the log2 fold change [3] was -0.015 and the log2 fold change [4] was -0.037. The log2 fold change [5] was -0.061, the log2 fold change [6] was -0.006 and the log2 fold change [7] was -0.012. For the same target, the log2 fold change [8] was -0.025, the log2 fold change (vemurafenib) was 0.034 and the log2 fold change [9] was -0.027. The log2 fold change (barasertib) was 0.066, the log2 fold change [10] was 0.039 and the log2 fold change (volasertib) was 0.014. The log2 fold change [11] was -0.014, the log2 fold change [12] was 0.29 (active) and the log2 fold change [13] was -0.002. The log2 fold change (saracatinib) was -0.035 and the log2 fold change (sotrastaurin) was 0.085.
ORC5 (UniProt O43913) gave a log2 fold change (ibrutinib) of 0.05, a log2 fold change [1] of 0 and a log2 fold change (ralimetinib) of 0.047. It also gave a log2 fold change [2] of -0.001, a log2 fold change [3] of 0.022 and a log2 fold change [4] of -0.027. It also gave a log2 fold change [5] of -0.008, a log2 fold change [6] of 0.012 and a log2 fold change [7] of 0.053. For the same target, the log2 fold change [8] was -0.007, the log2 fold change (vemurafenib) was -0.059 and the log2 fold change [9] was -0.001. For the same target, the log2 fold change (barasertib) was -0.052, the log2 fold change [10] was -0.156 and the log2 fold change (volasertib) was -0.023. For the same target, the log2 fold change [11] was 0.013, the log2 fold change [12] was -0.038 and the log2 fold change [13] was 0.01. It also gave a log2 fold change (saracatinib) of -0.001 and a log2 fold change (sotrastaurin) of 0.024.
For OTUD7B (UniProt Q6GQQ9), the log2 fold change (ibrutinib) was -0.008, the log2 fold change [1] was 0.004 and the log2 fold change (ralimetinib) was 0.026. For the same target, the log2 fold change [2] was 0.005, the log2 fold change [3] was -0.034 and the log2 fold change [4] was -0.011. The log2 fold change [5] was -0.019, the log2 fold change [6] was 0.239 (active) and the log2 fold change [7] was 0. The log2 fold change [8] was 0.047, the log2 fold change (vemurafenib) was 0.033 and the log2 fold change [9] was 0.011. The log2 fold change (barasertib) was 0.116, the log2 fold change [10] was -0.029 and the log2 fold change (volasertib) was -0.049. The log2 fold change [11] was 0.018, the log2 fold change [12] was 0.017 and the log2 fold change [13] was -0.042. The log2 fold change (saracatinib) was 0.015 and the log2 fold change (sotrastaurin) was -0.011.
In the case of NPM3 (UniProt O75607), the log2 fold change (ibrutinib) was 0.038, the log2 fold change [1] was 0.03 and the log2 fold change (ralimetinib) was 0.029. The log2 fold change [2] was -0.077, the log2 fold change [3] was 0.018 and the log2 fold change [4] was 0.048. It also gave a log2 fold change [5] of -0.03, a log2 fold change [6] of 0.069 and a log2 fold change [7] of 0.018. It also gave a log2 fold change [8] of -0.037, a log2 fold change (vemurafenib) of 0.052 and a log2 fold change [9] of 0.03. The log2 fold change (barasertib) was -0.065, the log2 fold change [10] was 0.058 and the log2 fold change (volasertib) was -0.015. For the same target, the log2 fold change [11] was -0.007, the log2 fold change [12] was -0.376 (active) and the log2 fold change [13] was 0.158. It also gave a log2 fold change (saracatinib) of -0.023 and a log2 fold change (sotrastaurin) of 0.025.
For NIPBL (UniProt Q6KC79), the log2 fold change (ibrutinib) was 0.026, the log2 fold change [1] was 0.008 and the log2 fold change (ralimetinib) was 0.035. It also gave a log2 fold change [2] of -0.016, a log2 fold change [3] of 0.036 and a log2 fold change [4] of 0.007. It also gave a log2 fold change [5] of -0.025, a log2 fold change [6] of -0.03 and a log2 fold change [7] of -0.044. The log2 fold change [8] was 0.021, the log2 fold change (vemurafenib) was -0.015 and the log2 fold change [9] was 0.091. The log2 fold change (barasertib) was 0.017, the log2 fold change [10] was -0.081 and the log2 fold change (volasertib) was -0.048. It also gave a log2 fold change [11] of 0.04, a log2 fold change [12] of -0.004 and a log2 fold change [13] of -0.042. It also gave a log2 fold change (saracatinib) of -0.001 and a log2 fold change (sotrastaurin) of 0.004.

— the supplement of paper PMC10849652
